Experimental data as given in PubChem BioAssay (Tox21).
Several values for one entry are separate records, joined by “and”; a condition that tells them apart may be missing. Identical values can stand only once. Records with an inconclusive call do not appear. Where a call stands in place of a potency, no number is given. The source holds several records for some structures; these can differ, active in one and inactive in another. Activity calls are given as the source filed them. Calls follow the shape of the full dose curve.

molecular target: Acetylcholinesterase (Homo sapiens) (UniProt P22303); assay: Acetylcholinesterase (AChE) small molecule antagonists: fluorescence cell-based qHTS assay (AID 1347398); settings: SH-SY5Y cells; Potency: AChE activity; series mostly up to 115 µM; activity change, negative = inhibition: at the top concentration; also: nearly all actives have a fitted effect of over 50% in size
Sequence (P22303 whole entry, looked up): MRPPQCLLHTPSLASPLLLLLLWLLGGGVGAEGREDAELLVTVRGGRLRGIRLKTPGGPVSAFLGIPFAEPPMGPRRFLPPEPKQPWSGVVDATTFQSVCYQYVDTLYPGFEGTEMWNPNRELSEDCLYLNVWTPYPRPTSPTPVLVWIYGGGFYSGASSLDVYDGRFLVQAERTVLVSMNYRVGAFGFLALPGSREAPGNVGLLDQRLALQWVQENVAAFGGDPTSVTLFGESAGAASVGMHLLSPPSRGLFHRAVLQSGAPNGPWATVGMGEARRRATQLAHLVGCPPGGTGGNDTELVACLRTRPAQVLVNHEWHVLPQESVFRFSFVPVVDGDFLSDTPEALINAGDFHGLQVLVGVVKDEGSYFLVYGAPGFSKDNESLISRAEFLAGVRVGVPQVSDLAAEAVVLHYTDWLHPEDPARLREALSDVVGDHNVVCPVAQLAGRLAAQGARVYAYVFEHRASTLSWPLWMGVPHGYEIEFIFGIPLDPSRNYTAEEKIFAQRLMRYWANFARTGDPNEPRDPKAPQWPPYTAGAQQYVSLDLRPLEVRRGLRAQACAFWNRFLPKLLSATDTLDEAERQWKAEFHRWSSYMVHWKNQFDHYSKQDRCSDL
Text: National Center for Advancing Translational Sciences [NCATS]
Division of Preclinical Innovation [DPI]
U.S. Environmental Protection Agency [EPA]
National Institutes of Environmental Health Sciences [NIEHS]
National Toxicology Program [NTP]
U.S. Food and Drug Administration [FDA]
Acetylcholinesterase (AChE) is the primary cholinesterase in the body that hydrolyzes a key neurotransmitter, acetylcholine. Inhibition of AChE activity can lead to neurotoxicity. Known inhibitors of AChE include organophosphorous pesticides (OP), chemical warfare agents, drugs, and various phytochemicals.
A homogenous cell-based assay using Amplitetrade mark Fluorimetric Acetylcholinesterase Assay Kit *Green Fluorescence* (AAT Bioquest, Sunnyvale, CA) was used to evaluate the chemicals in the Tox21 10K library that inhibit AChE activity. The assay uses Thiolite Green to quantify the thiocholine produced from the hydrolysis of acetylthiocholine by AChE from the SH-SY5Y cells. AChE can hydrolyze acetylthiocholine to create thiocholine. Thiolite Green is fluorescent when reacting with thiocholine. It has spectral properties similar to those of fluorescein. The fluorescence intensity of Thiolite Green is used to measure AChE activity. Its signal can be easily read by a fluorescence microplate reader at Ex/Em = 490/520 nm.
Tox21 Assay Protocol Summary:
For cell-based AChE assay, 2,000 SH-SY5Y cells in 4 uL/well were dispensed into black, clear-bottom 1536-well plates using a Multidrop Combi (Thermo Scientific) dispenser. The assay plates were incubated overnight at 37 C to allow cells to attach to the wells, followed by the transfer of 23 nL compound or DMSO (vehicle control) by a Pintool station (Wako Automation, CA). The plates were incubated for 30 min at 37 C and 5% CO2, followed by the addition of 4 uL of detection cocktail solution (ThioliteGreen, acetylthiocholine) into each well using Flying Reagent Dispenser (Beckman Coulter, CA) and then following 40 min incubation at room temperature. Fluorescent intensity (Ex/Em = 490/520 nm) was measured using an Envision plate reader (PerkinElmer, MA).
Potency is read from the fitted curve at half-maximal effect.

For `Cc1ccc(N)c(N)c1`, which Potency is on record?
The Potency was “inactive”.

`CCOCN(C(=O)CCl)c1c(C)cccc1CC` was tested. Which Potency did it give?
The Potency was “inactive”.

For `C=CCc1ccc(OC)cc1`, which Potency is on record?
Its Potency is “inactive”.

How did the Potency turn out when `CC(C)(OOC(C)(C)c1ccccc1)c1ccccc1` was run?
The Potency was “inactive”.

With `C=CCc1ccc2c(c1)OCO2` as the compound, how does the Potency read?
Its Potency is “inactive”.

With `CNC(=O)N(C)c1nnc(C(C)(C)C)s1` as the compound, how does the Potency read?
The Potency was “inactive”.

How did the Potency turn out when `CNC(=O)Oc1cccc2c1OC(C)(C)O2` was run?
The Potency was 826 nM (active) and 224 nM (active).

`O=C(CCl)c1ccccc1` was tested. Which Potency did it give?
Its Potency is “inactive”.

Which Potency does the source give for `N#Cc1cc(Br)c(O)c(Br)c1` here?
The Potency was “inactive”.

How did the Potency turn out when `CCCCNC(=O)n1c(NC(=O)OC)nc2ccccc21` was run?
The Potency was “inactive”.

For `Cc1ccc2c(c1N)C(=O)c1ccccc1C2=O`, which Potency is on record?
The Potency was “inactive”.

With `CCC(C)(C)c1ccc(O)cc1` as the compound, how does the Potency read?
The Potency was “inactive”.

With `CCCCCCCCOC(=O)c1ccccc1C(=O)OCCCCCCCC` as the compound, how does the Potency read?
The Potency was “inactive”.

Which Potency does the source give for `CCC(C)c1ccc(O)cc1` (stereo not given) here?
Its Potency is “inactive”.

How did the Potency turn out when `O=[N+]([O-])c1cccc2ccccc12` was run?
The Potency was “inactive”.

`Cc1cc(C)cc(C)c1` was tested. Which Potency did it give?
Its Potency is “inactive”.

`C1=Cc2cccc3cccc1c23` was tested. Which Potency did it give?
Its Potency is “inactive”.

`Clc1nc(Cl)nc(Cl)n1` was tested. Which Potency did it give?
The Potency was “inactive”.

Which Potency does the source give for `CCN(N=O)C(N)=O` here?
Its Potency is “inactive”.

With `c1ccc(N=Nc2ccccc2)cc1` as the compound, how does the Potency read?
Its Potency is “inactive”.

`NC(=S)Nc1ccccc1` was tested. Which Potency did it give?
Its Potency is “inactive”.

Which Potency does the source give for `Oc1cc(Cl)c(Cl)cc1Cl` here?
The Potency was “inactive”.

`c1ccc(-c2cccc(-c3ccccc3)c2)cc1` was tested. Which Potency did it give?
The Potency was “inactive”.

For `Cc1cccc(N)c1N`, which “activity change, negative = inhibition” value is on record?
Its value is -13.7% (inactive).

With `Nc1ccc(-c2ccccc2)cc1` as the compound, how does the Potency read?
Its Potency is “inactive”.

`N#CCCCl` was tested. Which Potency did it give?
Its Potency is “inactive”.

How did the Potency turn out when `CCCCC(CC)COC(=O)Cl` (stereo not given) was run?
Its Potency is “inactive”.

For `c1nc[nH]n1`, which Potency is on record?
The Potency was “inactive”.

`C=C(C)C(=O)OCC1CO1` (stereo not given) was tested. Which Potency did it give?
Its Potency is “inactive”.

For `CN(C)C(=O)Nc1ccc(Cl)cc1`, which Potency is on record?
The Potency was “inactive”.

Which Potency does the source give for `CCOC(=O)C(C)OC(=O)c1cc(Oc2ccc(C(F)(F)F)cc2Cl)ccc1[N+](=O)[O-]` (stereo not given) here?
Its Potency is “inactive”.

With `O=C(NC(=O)c1c(F)cccc1F)Nc1ccc(Cl)cc1` as the compound, how does the Potency read?
The Potency was “inactive”.

`CCCCCCOC(=O)c1ccccc1C(=O)OCCCCCC` was tested. Which Potency did it give?
Its Potency is “inactive”.

How did the Potency turn out when `NCc1cccnc1` was run?
The Potency was “inactive”.

For `c1ccc(NNc2ccccc2)cc1`, which Potency is on record?
Its Potency is “inactive”.

`O=P(Oc1ccccc1)(Oc1ccccc1)Oc1ccccc1` was tested. Which Potency did it give?
The Potency was 2.51 µM (active) and 3.56 µM (active).

How did the Potency turn out when `COP(=O)(OC)OC` was run?
The Potency was “inactive”.

Which Potency does the source give for `CCCCN(CCCC)N=O` here?
The Potency was 12.1 µM (active) and inactive.

With `N#CC(Br)Br` as the compound, how does the Potency read?
Its Potency is “inactive”.

Which Potency does the source give for `CCc1cccc(CC)c1N(COC)C(=O)CCl` here?
The Potency was “inactive”.
